Screens from PubChem.
Only some compounds are listed: those with a hit (about 2.5% of all), similar ones and a draw of the others.
D2 antagonist – antagonists of human D2 dopamine receptor; HEK293 TREx D2 cells, calcium flux, dopamine EC80; 340,000 compounds, 2% hits; P14416; inhibition, % at 10 µM; in the data active = inhibition above about 30%; inactive = below that, where a call was filed; note: 0% is about no effect
Target sequence (P14416 whole entry, looked up): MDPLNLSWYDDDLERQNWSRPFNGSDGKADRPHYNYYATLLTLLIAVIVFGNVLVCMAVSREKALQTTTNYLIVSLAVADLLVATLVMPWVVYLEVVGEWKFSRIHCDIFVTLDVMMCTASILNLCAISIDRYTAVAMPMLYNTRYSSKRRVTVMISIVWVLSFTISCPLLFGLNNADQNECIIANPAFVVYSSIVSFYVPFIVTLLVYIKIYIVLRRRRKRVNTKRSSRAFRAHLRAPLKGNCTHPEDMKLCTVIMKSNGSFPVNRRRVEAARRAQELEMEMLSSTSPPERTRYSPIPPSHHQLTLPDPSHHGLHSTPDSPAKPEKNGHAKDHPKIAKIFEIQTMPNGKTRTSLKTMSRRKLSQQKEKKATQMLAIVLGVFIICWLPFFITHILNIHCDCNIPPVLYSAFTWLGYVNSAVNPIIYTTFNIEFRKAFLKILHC
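Calcium flux kinetic readout in an inducible HEK293 TREx D2 line plated overnight at 30 C. After 180 s compound exposure, an EC80 dopamine challenge follows with another 180 s kinetic read to detect antagonism.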
D2 PAM-1 – positive allosteric modulators of human D2 dopamine receptor; potentiation, % (test concentration not listed); 360,000 compounds, 0.23% hits; DiscoveRx D2 beta-arrestin cells, luminescence, 90 min; 100% = 57 uM dopamine signal; P14416; AID 624464; in the data active = potentiation above about 50%; inconclusive = mostly about 30% to 49%
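D2 cells co-treated with compound plus 50 nM dopamine (EC20) for 90 min at 37 deg C to detect potentiation. Beta-arrestin recruitment was read as enzyme-fragment luminescence after 1 h at ambient temperature. Full response was set by 57 uM dopamine.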
D2 ag-1 – human D2 receptor agonism in beta-arrestin assay; activation, % (concentration not given with the values); 360,000 compounds, 0.084% hits; DiscoveRx PathHunter D2 beta-arrestin, luminescence, 90 min; 100% = 57 uM dopamine signal; P14416; in the data active = activation above about 40%; inconclusive = between about 15% and that limit
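DiscoveRx PathHunter D2 beta-arrestin cells (2,100/well) attached overnight, then compound-stimulated 90 min at 37 C in HBSS/10 mM HEPES/0.1% Tween-20 buffer; beta-galactosidase complementation read by luminescence after 1 h at ambient temperature. Dopamine 57 uM final (EC100) as control.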
D2 PAM-2 – positive allosteric modulators of human D2 dopamine receptor; P14416; HEK293 T-REx D2, calcium flux, EC20 dopamine potentiation; potentiation, % at 10 µM; 340,000 compounds, 0.34% hits; AID 485347;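 active = potentiation over 3 SD above the plate norm, cut at about 30% in these data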; note: 0% is about no effect
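Using a no-wash calcium dye in inducible, force-coupled HEK293 Trex cells expressing D2, we tracked fluorescence each second for 180 s after compound, then for 180 s after EC20 dopamine to detect augmented signalling.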
D2 ag-2 – agonists of human D2 dopamine receptor. P14416. HEK293 T-REx D2 cells, calcium flux agonist mode. activation, % at 2 µM. 340,000 compounds, 0.53% hits. AID 485358;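 active = activation over 3 SD above normal in the single-dose calcium agonist read, cut at about 30% in these data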; note: 0% is about no effect
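Tetracycline-induced HEK293 T-REx cells with force-coupled D2 receptor, plated overnight at 30 C, loaded with no-wash calcium dye. After a 10 s baseline, compound was pin-added and calcium flux read kinetically for 180 s; calcium rises flagged agonists.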
Anesthetic bind – candidate novel general anesthetic via apoferritin binding. Potency, µM (series often up to 77.5 µM), for inactives: top-dose activity change, negative = displacement, most hits filed as inhibitors. P02791. apoferritin/1-aminoanthracene competitive binding, fluorescence. 350,000 compounds, 0.074% hits; active = well fitted inhibition curve with a large enough effect; inconclusive = small, poorly fitted or top-dose-only effect; inactive = no such curve, though single readings can be large or run the other way; note: potency is the fitted concentration of half-maximal effect; % is set by controls: 0 for no effect and ±100 for the full control effect; nearly all actives have a fitted effect of over 20% in size
Target sequence (P02791 2-175 limits assumed): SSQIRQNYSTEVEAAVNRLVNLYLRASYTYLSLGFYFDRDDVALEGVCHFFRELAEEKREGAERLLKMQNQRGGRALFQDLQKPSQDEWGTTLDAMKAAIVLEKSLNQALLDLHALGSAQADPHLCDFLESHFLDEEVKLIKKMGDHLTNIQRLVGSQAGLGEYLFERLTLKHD
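Steps: apoferritin (10 uM) was premixed with half-saturated 1-AMA in PBS, compounds were pin-transferred, plates stood 10 min at room temperature, fluorescence was read at 380/535 nm, and curves were fitted with a Hill equation.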
* marks the source's active call; other numbers are inactive results; ? = inconclusive; . = no result given.

SMILES	D2 antagonist	D2 PAM-1	D2 ag-1	D2 PAM-2	D2 ag-2	Anesthetic bind
COc1cc(C)nc(N2CCCC(C(=O)Nc3cc(Cl)ccc3OC)C2)n1 (stereo unspecified)	6.9	-1.2	0.7	80.6*	1.3	-4.2%
O=C(CCN1CCN(CCO)CC1)Nc1ccccc1	-12.9	-4.4	-5.5	13.6	1.5	0.3%
COCC(C)NC(=O)c1cnn2c(C(F)F)cc(-c3ccccc3)nc12 (stereo unspecified)	.	.	.	3.5	-0.2	-2.5%
Cc1cc(C)c(C(=O)OCc2csc(CC(=O)Nc3ccccc3C)n2)c(C)c1	-8.5	0.3	2.0	13.3	-0.1	-11.2%
CCC12C(=Nc3c(Cl)cccc31)C[C@@H]1CCN3C(=O)CCC[C@H]2[C@H]13 (stereo partly specified)	.	5.8	3.6	.	.	.
O=C(N/C=C/n1cnc2cc(C(F)(F)F)ccc21)c1ccccc1F	-7.5	-8.4	0.7	83.2*	-0.2	-8.8%
CC(C)c1ccc(OCC(=O)N2CCN(c3ccccn3)CC2)c(Br)c1	7.2	-10.0	-2.7	1.2	-0.3	-3.4%
C=CCOc1ccc(C[C@H](N)C(=O)NC[C@H]2O[C@@H](n3cnc4c(N)ncnc43)[C@H](O)[C@@H]2O)cc1	.	-4.1	-1.1	.	.	.
O=C(O)CN1C(=O)COc2cc(S(=O)(=O)N3CCCC3)ccc21	30.8*	-1.3	-1.0	-8.5	1.1	1.0%
COc1ccc(NC(=O)c2ccc3c(c2)OCO3)cc1[N+](=O)[O-]	7.5	-3.8	-4.6	-5.1	-1.0	-5.4%
CC(=O)c1cccc(CN2CCN(CCc3ccccc3)C(CCO)C2)c1 (stereo unspecified)	34.3*	-26.2	-2.5	-16.8	1.2	-9.0%
CCOC(=O)C1(Cc2ccccc2C(F)(F)F)CCN(C2CCC2)CC1	32.1*	-30.8	-5.0	-18.4	-1.7	2.4%
Cn1nc(-c2ccccc2)nc1-c1ccccc1	-15.0	-12.6	-3.3	2.7	-0.3	.
CC1CCCCC1NC(=O)Cn1cccc1C(=O)c1ccccc1 (stereo unspecified)	-10.2	-9.0	-5.1	34.7*	-0.3	-8.5%
O=c1[nH]cnc2c1sc1nc(C(F)F)cc(-c3ccccc3)c12	1.8	-12.5	-0.1	-10.2	0.2	.
CCOC(=O)c1c(C)oc2c1c(CN1CCN(CCO)CC1)c(O)c1ccccc12	-9.8	21.5	6.3	6.7	0.0	-21.7%
CCOC(=O)Nc1ccc2c(c1)Nc1ccccc1S2	-7.0	62.6*	10.6	4.2	0.8	-5.1%
COC(=O)c1c(C)[nH]c(C(=O)C(C)Sc2nnc(-c3cc(OC)c(OC)c(OC)c3)o2)c1C (stereo unspecified)	32.1*	-9.0	-1.3	4.9	-1.4	1.6%
Cc1ccc(NC(=O)CCN2C(=O)NC3(CCCC3)C2=O)c(C)c1	50.6*	-7.3	-4.6	-20.1	17.9	.
CCN(CC)S(=O)(=O)c1ccc(C)c(NC(=O)CN(C)C)c1	5.1	-14.5	0.3	0.9	-0.3	-11.3%
CCOC(=O)N1CCc2c(sc3ncn(Cc4ccc(F)cc4)c(=O)c23)C1	.	0.6	6.7	.	.	-4.6%
OCc1cn(-c2ccccc2)nc1-c1cc2ccccc2o1	44.7*	-6.1	-3.3	4.3	-0.8	-7.2%
O=C(CNC(=O)c1cccs1)OCC(=O)c1ccc2ccccc2c1	-10.7	-23.5	-4.9	7.6	-0.1	14.1µM*
COc1ccc(OC)c(NC(=O)NC2CCCCCCC2)c1	10.0	-41.1	14.8	-16.9	0.3	-13.2%
O=C(NCc1cccs1)C1CCCN1C(=O)Nc1ccc(Cl)cc1 (stereo unspecified)	31.6*	.	.	-4.6	1.3	-0.4%
SMILES	D2 antagonist	D2 PAM-1	D2 ag-1	D2 PAM-2	D2 ag-2	Anesthetic bind
Cc1ccc(CNC(=O)CO/N=C/c2ccc(C(C)(C)C)cc2)cc1	37.9*	-17.0	-2.9	-11.3	0.8	?
CS(=O)(=O)N1CCC(C(=O)Nc2cc(C(F)(F)F)ccc2Cl)CC1	-7.4	-13.8	-2.3	-11.5	0.0	-12.3%
CC(C)(C)c1ccc2c(c1)OCC(C(=O)O)O2 (stereo unspecified)	.	2.2	-4.0	112.9*	.	-20.4%
CCn1c(SCC(=O)Nc2ccccc2N2CCCCC2)nc2c1c(=O)n(C)c(=O)n2C	3.3	3.0	0.1	.	0.2	-0.9%
COc1ccc(-c2nnc(NC(=O)C(C)C)s2)c(OC)c1	10.4	-5.0	-1.0	36.5*	0.7	-5.7%
O=C(CN1CCC(Cc2ccccc2)CC1)Nc1ccc2c(c1)OCCO2	-4.8	-26.2	-1.1	-12.9	0.1	-16.6%
O=C(NNC(=S)Nc1ccccc1Cl)c1ccccc1Br	53.4*	-33.6	-9.9	0.8	0.7	-4.0%
C#CCn1c(=NC(=O)c2ccc(S(=O)(=O)N3CCCc4ccccc43)cc2)sc2cc(S(N)(=O)=O)ccc21	47.5*	-23.2	-0.6	10.6	2.6	-16.9%
COc1ccccc1NS(=O)(=O)c1cccc(C(=O)NCC(c2ccco2)N2CCCC2)c1 (stereo unspecified)	62.6*	-22.5	0.9	-27.2	0.6	.
c1ccc(C2=NN(c3ccccc3)CC2)cc1	3.7	-13.3	-3.8	8.6	-0.4	-7.7%
Cc1nc2ccccc2c(=O)n1NC(=O)Nc1ccccc1	7.0	11.9	-0.2	2.5	-0.4	-1.1%
OC(CNC1CCCC1)COc1ccc(Cl)cc1 (stereo unspecified)	5.8	-9.3	-1.0	-10.1	1.2	0.3%
N#C/C(=C\c1ccc(N2CCOCC2)o1)C(=O)Nc1ccc(O)cc1	-0.6	-12.6	-7.8	12.1	17.1	-17.5%
Cc1ccc(-c2c[n+](CC(=O)Nc3ccccc3C)c3n2CCC3)cc1	28.0	-28.9	-2.4	-22.3	0.0	-14.6%
Cc1c(C)n(-c2ccccc2)c2ncnc(NCCN(C)C)c12	39.7*	-22.5	-5.6	-24.7	-0.4	5.6%
CCN(CC)c1ccc2cc(C(N)=O)c(=O)oc2c1	11.4	5.6	-10.8	7.9	-4.6	3.1%
